# How the values were obtained:
# Assay in all cases: DAPPL (digital affinity profiling via proximity ligation, sequencing); 10 mM Tris-HCl pH 7.5, 50 mM NaCl, 1 mM DTT, 4% glycerol, room temperature, 30 min; GST-TFs on glutathione beads, 16-mer random dsDNA library, 0.1% formaldehyde crosslink after washing; high values mean tight binding
# [1] = biological target: T1, FEV (Homo sapiens, UniProt Q99581 1-238); settings: protein: recombinant; tags: N-terminal GST; dsDNA, one strand shown
# T1 sequence: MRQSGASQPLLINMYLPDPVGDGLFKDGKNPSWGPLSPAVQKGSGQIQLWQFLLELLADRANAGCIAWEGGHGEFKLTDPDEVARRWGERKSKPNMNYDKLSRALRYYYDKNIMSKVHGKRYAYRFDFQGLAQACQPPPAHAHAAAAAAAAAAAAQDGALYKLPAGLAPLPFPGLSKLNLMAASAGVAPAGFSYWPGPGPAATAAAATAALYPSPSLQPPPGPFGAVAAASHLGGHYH
# In short: (§1)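 Binding signal is each hexamer's read frequency for a factor divided by its frequency in the tag-only sample. The factors were GST-fused human transcription factors from yeast, captured on glutathione beads, DNA-barcoded and pooled with that sample. Pools were incubated with 200 nmole of a random double-stranded 16-mer DNA library in Tris/NaCl/DTT/glycerol buffer at room temperature for 30 min, then washed, crosslinked with 0.1% formaldehyde, proximity-ligated with BsaI/T4 ligase (1 h, 37 °C), PCR-amplified and sequenced on an Illumina NextSeq500.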
# [2] = biological target: ETV5 (Homo sapiens, UniProt P41161 1-510); settings: protein: recombinant; tags: N-terminal GST; dsDNA, one strand shown
# Chain of ETV5 (P41161 whole entry): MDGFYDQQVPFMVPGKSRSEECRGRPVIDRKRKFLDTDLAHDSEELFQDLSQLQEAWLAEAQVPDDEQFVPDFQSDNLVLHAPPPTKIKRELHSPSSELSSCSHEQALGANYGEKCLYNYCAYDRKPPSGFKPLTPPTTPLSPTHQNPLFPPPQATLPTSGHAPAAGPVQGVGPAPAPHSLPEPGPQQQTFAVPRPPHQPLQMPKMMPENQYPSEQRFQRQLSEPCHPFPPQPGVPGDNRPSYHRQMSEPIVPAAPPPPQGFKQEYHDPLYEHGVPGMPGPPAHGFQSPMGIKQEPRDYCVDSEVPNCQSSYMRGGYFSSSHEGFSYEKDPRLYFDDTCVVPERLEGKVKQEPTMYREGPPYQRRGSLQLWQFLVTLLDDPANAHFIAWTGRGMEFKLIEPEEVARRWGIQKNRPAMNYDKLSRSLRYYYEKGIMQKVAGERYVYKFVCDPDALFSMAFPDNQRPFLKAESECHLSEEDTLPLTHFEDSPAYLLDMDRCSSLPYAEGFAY
# In short: as §1
# [3] = biological target: HSF1 (Homo sapiens, UniProt Q00613 1-529); settings: protein: recombinant; tags: N-terminal GST; chain copies: 3; dsDNA, one strand shown
# Chain of HSF1 (Q00613 whole entry): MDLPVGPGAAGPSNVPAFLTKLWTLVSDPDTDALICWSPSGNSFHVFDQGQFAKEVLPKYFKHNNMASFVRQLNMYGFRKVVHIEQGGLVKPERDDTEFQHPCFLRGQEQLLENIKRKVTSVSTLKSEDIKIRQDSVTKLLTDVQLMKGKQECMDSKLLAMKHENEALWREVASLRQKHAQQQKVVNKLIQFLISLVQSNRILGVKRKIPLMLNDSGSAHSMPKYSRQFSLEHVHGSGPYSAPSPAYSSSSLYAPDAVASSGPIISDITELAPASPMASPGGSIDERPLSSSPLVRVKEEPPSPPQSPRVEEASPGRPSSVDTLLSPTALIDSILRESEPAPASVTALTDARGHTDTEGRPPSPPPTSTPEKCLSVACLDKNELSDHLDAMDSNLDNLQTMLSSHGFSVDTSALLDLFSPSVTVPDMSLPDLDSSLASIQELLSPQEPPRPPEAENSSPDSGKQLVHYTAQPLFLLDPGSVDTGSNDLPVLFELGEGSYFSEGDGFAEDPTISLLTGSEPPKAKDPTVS
# In short: as §1
# [4] = biological target: ELF4 (Homo sapiens, UniProt Q99607 1-663); settings: protein: recombinant; tags: N-terminal GST; dsDNA, one strand shown
# Chain of ELF4 (Q99607 whole entry): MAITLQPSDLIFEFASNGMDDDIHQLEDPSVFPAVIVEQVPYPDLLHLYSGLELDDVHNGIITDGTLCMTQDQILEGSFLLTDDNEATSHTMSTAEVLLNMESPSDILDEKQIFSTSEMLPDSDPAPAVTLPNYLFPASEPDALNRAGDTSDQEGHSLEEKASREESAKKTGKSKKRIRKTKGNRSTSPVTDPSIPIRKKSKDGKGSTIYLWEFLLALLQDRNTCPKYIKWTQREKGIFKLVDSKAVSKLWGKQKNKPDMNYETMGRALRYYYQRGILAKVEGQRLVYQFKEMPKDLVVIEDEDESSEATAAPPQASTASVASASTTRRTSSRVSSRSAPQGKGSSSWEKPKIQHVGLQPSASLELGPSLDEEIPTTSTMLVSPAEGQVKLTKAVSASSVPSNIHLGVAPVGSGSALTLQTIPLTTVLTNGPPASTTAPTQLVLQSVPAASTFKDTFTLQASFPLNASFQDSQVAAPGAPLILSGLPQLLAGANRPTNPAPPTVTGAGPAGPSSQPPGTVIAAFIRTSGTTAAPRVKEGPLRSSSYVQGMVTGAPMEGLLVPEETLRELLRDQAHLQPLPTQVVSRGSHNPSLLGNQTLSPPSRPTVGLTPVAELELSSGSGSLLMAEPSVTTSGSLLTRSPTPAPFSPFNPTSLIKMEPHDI
# In short: as §1
# [5] = biological target: T2, ELK4 (Homo sapiens, UniProt P28324-2 1-405); settings: protein: recombinant; tags: N-terminal GST; dsDNA, one strand shown
# T2 sequence: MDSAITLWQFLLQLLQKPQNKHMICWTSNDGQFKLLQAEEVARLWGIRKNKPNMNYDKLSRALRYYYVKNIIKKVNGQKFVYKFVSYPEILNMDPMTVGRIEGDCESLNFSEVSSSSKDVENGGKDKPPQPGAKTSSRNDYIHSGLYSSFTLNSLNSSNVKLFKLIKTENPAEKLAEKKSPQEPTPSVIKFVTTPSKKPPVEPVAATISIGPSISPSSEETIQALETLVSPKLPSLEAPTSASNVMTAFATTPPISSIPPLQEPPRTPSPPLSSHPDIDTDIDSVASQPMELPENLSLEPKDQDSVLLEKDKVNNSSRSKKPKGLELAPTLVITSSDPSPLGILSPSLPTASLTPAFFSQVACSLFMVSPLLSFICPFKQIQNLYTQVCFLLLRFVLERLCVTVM
# In short: as §1
# [6] = biological target: T3, ETV2 (Homo sapiens, UniProt O00321 1-342); settings: protein: recombinant; tags: N-terminal GST; dsDNA, one strand shown
# T3 sequence: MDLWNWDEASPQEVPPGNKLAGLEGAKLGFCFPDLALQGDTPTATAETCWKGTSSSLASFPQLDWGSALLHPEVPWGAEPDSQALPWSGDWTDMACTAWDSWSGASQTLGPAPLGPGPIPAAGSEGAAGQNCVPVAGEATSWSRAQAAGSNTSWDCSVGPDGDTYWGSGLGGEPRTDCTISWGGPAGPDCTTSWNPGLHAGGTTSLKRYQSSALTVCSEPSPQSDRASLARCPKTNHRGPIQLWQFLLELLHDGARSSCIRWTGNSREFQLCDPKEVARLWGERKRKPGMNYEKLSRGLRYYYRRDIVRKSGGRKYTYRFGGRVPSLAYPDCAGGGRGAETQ
# In short: as §1
# [7] = biological target: T4, ELF3 (Homo sapiens, UniProt P78545 1-371); settings: protein: recombinant; tags: N-terminal GST; dsDNA, one strand shown
# T4 sequence: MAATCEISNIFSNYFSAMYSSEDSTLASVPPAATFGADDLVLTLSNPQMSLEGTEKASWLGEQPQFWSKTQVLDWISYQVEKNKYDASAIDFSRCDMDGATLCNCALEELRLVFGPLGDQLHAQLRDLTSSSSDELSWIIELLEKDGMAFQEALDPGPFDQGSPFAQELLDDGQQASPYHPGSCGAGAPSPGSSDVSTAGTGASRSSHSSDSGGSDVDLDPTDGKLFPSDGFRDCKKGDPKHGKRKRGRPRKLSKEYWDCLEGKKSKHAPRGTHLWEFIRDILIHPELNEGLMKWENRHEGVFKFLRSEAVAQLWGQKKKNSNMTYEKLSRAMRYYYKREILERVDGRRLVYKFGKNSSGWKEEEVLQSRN
# In short: as §1
# [8] = biological target: CRX (Homo sapiens, UniProt O43186 1-299); settings: protein: recombinant; tags: N-terminal GST; dsDNA, one strand shown
# Chain of CRX (O43186 whole entry): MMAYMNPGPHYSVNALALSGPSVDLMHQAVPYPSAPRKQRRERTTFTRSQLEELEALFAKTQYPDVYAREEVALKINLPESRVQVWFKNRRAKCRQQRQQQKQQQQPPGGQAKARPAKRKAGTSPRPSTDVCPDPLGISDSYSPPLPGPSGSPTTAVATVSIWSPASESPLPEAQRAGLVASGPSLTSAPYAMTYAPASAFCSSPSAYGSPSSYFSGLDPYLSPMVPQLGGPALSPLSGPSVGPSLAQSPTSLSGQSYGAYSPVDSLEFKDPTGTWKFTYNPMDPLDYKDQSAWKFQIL
# In short: as §1
# [9] = biological target: ETV1 (Homo sapiens, UniProt P50549 1-477); settings: protein: recombinant; tags: N-terminal GST; dsDNA, one strand shown
# Chain of ETV1 (P50549 whole entry): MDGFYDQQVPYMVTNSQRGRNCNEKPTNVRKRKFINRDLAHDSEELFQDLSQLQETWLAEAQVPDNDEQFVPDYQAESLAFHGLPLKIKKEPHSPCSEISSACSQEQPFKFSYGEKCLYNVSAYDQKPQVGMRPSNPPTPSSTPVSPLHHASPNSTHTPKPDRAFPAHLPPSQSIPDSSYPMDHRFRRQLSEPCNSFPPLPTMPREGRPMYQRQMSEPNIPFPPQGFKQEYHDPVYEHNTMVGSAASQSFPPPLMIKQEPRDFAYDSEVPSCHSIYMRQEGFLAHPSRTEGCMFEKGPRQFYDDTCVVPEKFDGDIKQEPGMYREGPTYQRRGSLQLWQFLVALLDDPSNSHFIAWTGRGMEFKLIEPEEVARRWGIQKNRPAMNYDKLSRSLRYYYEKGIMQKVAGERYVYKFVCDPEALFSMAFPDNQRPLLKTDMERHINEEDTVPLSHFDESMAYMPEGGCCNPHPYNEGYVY
# In short: as §1
# [10] = biological target: T5, ERF (Homo sapiens, UniProt P50548 1-548); settings: protein: recombinant; tags: N-terminal GST; dsDNA, one strand shown
# T5 sequence: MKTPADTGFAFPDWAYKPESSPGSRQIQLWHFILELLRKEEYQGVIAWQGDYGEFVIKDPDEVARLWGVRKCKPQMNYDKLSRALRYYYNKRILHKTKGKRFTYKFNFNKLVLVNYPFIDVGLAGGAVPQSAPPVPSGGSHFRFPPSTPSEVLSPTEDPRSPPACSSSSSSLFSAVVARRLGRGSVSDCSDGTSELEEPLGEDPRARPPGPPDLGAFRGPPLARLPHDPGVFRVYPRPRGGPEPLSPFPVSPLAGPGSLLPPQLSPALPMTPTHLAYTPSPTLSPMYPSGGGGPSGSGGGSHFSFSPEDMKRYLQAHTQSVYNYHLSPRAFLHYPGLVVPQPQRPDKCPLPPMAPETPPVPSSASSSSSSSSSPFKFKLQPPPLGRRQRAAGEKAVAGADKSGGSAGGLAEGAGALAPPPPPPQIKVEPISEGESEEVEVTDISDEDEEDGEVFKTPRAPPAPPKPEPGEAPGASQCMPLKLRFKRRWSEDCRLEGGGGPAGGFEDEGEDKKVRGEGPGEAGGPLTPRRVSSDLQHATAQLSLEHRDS
# In short: as §1
# [11] = biological target: T6, ETV3L (Homo sapiens, UniProt Q6ZN32 1-361); settings: protein: recombinant; tags: N-terminal GST; dsDNA, one strand shown
# T6 sequence: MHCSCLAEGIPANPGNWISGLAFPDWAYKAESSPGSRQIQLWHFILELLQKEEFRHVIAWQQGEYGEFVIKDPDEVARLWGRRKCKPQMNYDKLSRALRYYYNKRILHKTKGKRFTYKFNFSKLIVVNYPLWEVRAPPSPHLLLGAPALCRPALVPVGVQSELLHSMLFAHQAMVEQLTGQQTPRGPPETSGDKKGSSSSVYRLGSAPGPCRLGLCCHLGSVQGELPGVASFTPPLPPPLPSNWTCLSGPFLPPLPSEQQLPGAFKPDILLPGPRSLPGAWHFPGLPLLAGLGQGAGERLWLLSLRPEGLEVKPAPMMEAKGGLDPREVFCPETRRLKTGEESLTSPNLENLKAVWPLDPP
# In short: as §1
# [12] = biological target: T7, ETS2 (Homo sapiens, UniProt P15036 1-469); settings: protein: recombinant; tags: N-terminal GST; dsDNA, one strand shown
# T7 sequence: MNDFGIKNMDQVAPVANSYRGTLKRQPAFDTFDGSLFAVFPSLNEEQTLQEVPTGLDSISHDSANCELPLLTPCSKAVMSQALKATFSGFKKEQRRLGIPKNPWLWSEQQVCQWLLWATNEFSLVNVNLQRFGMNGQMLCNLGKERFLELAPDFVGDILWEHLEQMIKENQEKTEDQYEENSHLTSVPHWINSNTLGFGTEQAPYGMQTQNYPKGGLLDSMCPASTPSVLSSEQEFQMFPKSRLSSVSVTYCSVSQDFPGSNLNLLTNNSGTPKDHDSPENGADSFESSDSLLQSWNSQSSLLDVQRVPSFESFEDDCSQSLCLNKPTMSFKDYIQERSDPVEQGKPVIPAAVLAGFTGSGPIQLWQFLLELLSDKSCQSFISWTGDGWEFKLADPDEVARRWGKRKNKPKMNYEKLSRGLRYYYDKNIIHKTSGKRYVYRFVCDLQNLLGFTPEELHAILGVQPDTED
# In short: as §1
# [13] = biological target: T8, SPDEF (Homo sapiens, UniProt O95238 1-335); settings: protein: recombinant; tags: N-terminal GST; dsDNA, one strand shown
# T8 sequence: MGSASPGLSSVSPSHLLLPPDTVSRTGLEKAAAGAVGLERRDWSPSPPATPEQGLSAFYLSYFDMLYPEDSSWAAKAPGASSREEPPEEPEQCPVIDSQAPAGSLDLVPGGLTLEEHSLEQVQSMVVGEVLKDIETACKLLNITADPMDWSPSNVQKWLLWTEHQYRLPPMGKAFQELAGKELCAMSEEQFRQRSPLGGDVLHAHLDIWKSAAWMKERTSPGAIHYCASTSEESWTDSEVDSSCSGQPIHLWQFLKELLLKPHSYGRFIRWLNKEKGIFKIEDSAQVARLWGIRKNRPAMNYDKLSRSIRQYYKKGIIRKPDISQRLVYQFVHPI
# In short: as §1
# [14] = biological target: T9, ETV7 (Homo sapiens, UniProt Q9Y603 1-341); settings: protein: recombinant; tags: N-terminal GST; dsDNA, one strand shown
# T9 sequence: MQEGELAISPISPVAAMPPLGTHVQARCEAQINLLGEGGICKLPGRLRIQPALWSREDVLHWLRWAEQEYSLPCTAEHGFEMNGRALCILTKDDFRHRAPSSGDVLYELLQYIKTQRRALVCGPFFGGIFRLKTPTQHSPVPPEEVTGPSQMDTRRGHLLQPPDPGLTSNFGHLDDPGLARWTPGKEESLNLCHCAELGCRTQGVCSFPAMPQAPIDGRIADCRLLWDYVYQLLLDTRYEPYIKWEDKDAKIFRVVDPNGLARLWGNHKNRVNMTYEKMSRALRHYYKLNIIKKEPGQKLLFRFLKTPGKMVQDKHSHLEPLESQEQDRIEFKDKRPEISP
# In short: as §1
# [15] = biological target: T10, ETV3 (Homo sapiens, UniProt P41162-2 1-143); settings: protein: recombinant; tags: N-terminal GST; dsDNA, one strand shown
# T10 sequence: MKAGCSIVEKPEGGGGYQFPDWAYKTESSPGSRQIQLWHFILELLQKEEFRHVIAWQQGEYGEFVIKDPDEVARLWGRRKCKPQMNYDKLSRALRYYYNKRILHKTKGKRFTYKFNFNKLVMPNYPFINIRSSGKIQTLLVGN
# In short: as §1
# [16] = biological target: ETV6 (Homo sapiens, UniProt P41212 1-452); settings: protein: recombinant; tags: N-terminal GST; dsDNA, one strand shown
# Chain of ETV6 (P41212 whole entry): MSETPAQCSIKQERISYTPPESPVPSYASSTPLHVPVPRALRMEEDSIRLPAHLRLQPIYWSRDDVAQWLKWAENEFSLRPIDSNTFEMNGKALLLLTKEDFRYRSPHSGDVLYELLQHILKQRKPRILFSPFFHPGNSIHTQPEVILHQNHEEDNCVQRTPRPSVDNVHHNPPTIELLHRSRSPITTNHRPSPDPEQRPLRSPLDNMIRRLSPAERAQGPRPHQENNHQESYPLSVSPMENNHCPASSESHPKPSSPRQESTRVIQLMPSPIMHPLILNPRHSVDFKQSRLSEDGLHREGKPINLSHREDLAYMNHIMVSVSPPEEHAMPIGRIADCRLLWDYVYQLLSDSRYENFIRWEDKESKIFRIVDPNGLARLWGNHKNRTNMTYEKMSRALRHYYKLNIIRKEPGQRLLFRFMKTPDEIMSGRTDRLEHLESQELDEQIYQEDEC
# In short: as §1
Sequence,binding signal [1],binding signal [2],binding signal [3],binding signal [4],binding signal [5],binding signal [6],binding signal [7],binding signal [8],binding signal [9],binding signal [10],binding signal [11],binding signal [12],binding signal [13],binding signal [14],binding signal [15],binding signal [16]
TAACAG,"1.05 fold enrichment (6-mer frequency, TF over GST control)","1.04 fold enrichment (6-mer frequency, TF over GST control)","1.02 fold enrichment (6-mer frequency, TF over GST control)","1.09 fold enrichment (6-mer frequency, TF over GST control)","1.12 fold enrichment (6-mer frequency, TF over GST control)","1.02 fold enrichment (6-mer frequency, TF over GST control)","1.09 fold enrichment (6-mer frequency, TF over GST control)","1.3 fold enrichment (6-mer frequency, TF over GST control)","1.09 fold enrichment (6-mer frequency, TF over GST control)","1.05 fold enrichment (6-mer frequency, TF over GST control)","1.05 fold enrichment (6-mer frequency, TF over GST control)","1.03 fold enrichment (6-mer frequency, TF over GST control)","1.11 fold enrichment (6-mer frequency, TF over GST control)","1.09 fold enrichment (6-mer frequency, TF over GST control)","1.02 fold enrichment (6-mer frequency, TF over GST control)","1 fold enrichment (6-mer frequency, TF over GST control)"
TGACTA,"1.01 fold enrichment (6-mer frequency, TF over GST control)","1.04 fold enrichment (6-mer frequency, TF over GST control)","1.04 fold enrichment (6-mer frequency, TF over GST control)","1.09 fold enrichment (6-mer frequency, TF over GST control)","1.06 fold enrichment (6-mer frequency, TF over GST control)","1.17 fold enrichment (6-mer frequency, TF over GST control)","1.08 fold enrichment (6-mer frequency, TF over GST control)","1.17 fold enrichment (6-mer frequency, TF over GST control)","1.15 fold enrichment (6-mer frequency, TF over GST control)","1.14 fold enrichment (6-mer frequency, TF over GST control)","1.08 fold enrichment (6-mer frequency, TF over GST control)","1.04 fold enrichment (6-mer frequency, TF over GST control)","1.08 fold enrichment (6-mer frequency, TF over GST control)","1.07 fold enrichment (6-mer frequency, TF over GST control)","1.05 fold enrichment (6-mer frequency, TF over GST control)","1.15 fold enrichment (6-mer frequency, TF over GST control)"

# From PMC7862700, “An all-to-all approach to the identification of sequence-specific readers for epigenetic DNA modifications on cytosine”
